In the library only some 12% were active in any assay of this set; here they are far more common.
Pf growth 96h: inhibits malaria parasite growth, 96 h | Potency, µM (highest dose often 28.7 µM), for the others: top-dose activity change, negative = inhibition, actives largely listed as inhibitors | 320,000 tested, 6.9% active | P. falciparum luciferase reporter growth, 96 h; also: % is scaled to controls: 0 for no effect and ±100 for the full control effect
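96 h incubation, 37 C, 5% CO2, of luciferase-reporter P. falciparum-infected RBCs (2% hematocrit, 0.05% parasitemia final) with test compounds; endpoint luminescence.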
AmpC no deterg: AmpC beta-lactamase inhibition without detergent. AmpC nitrocefin hydrolysis, absorbance 480 nm, 0.0001% Triton. Potency, µM (highest dose often 57.1 µM), without a hit: at the highest dose activity change, negative = inhibition, usual class: inhibitors. 330,000 tested, 0.52% active. AID 485341;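 also: plate controls were no compound for no effect and no enzyme for full effect; nearly all actives have a fitted effect of over 20% in size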
Target sequence (P00811 whole entry, looked up): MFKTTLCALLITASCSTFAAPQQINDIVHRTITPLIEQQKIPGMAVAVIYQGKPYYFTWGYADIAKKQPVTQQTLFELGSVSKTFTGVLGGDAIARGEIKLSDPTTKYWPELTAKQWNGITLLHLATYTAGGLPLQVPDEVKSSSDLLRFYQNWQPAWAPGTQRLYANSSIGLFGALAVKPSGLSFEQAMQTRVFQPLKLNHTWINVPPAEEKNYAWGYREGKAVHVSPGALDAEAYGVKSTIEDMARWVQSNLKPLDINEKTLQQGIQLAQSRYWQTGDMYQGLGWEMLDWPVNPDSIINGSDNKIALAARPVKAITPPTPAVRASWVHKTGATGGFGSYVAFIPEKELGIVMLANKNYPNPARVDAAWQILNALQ
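20 mM phosphate pH 7.0 + 0.01% (detergent screen) or 0.0001% Triton X-100; 5.3 nM AmpC reagent; cpd preinc 15 min RT; nitrocefin (800 uM stock) to start; A480 q20 s × 4 min; Activity was normalised to no-enzyme and no-compound control wells.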
Sm TGR block: inhibitors of Schistosoma mansoni thioredoxin glutathione reductase. 360,000 tested, 3% active. purified TGR, DTNB reduction, TNB absorbance 405 nm. AID 485364. Potency, µM (top dose mostly 114 µM), for inactives: at the highest dose activity change, negative = inhibition, actives largely listed as inhibitors; also: % is scaled to controls: 0 for no effect and ±100 for the full control effect; nearly all actives have a fitted effect of over 60% in size
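Kinetic colorimetric format: TGR-catalysed, NADPH-driven DTNB reduction monitored via TNB absorbance. Enzyme dispensed at 20 nM; compound exposure 15 min at room temperature before reaction start.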
SARS PLpro yeast: inhibitors of SARS-CoV papain-like protease in yeast; 330,000 tested, 0.19% active; AID 485353; S. cerevisiae expressing SARS-CoV PLpro, growth rescue; Potency, µM (titrated, usually from 32.9 µM), inactives show at the top dose activity, positive = growth rescue, hits mostly activators; calls by dose curve; also: 0% is about no effect; nearly all actives have a fitted effect of over 55% in size
Pf growth 48h: inhibits P. falciparum growth in the first generation, 48 h; P. falciparum luciferase growth in erythrocytes, 48 h; Potency, µM (titrated, usually from 28.7 µM), inactives show top-dose activity change, negative = inhibition, most hits filed as inhibitors; 310,000 tested, 5.9% active; AID 504832; also: % is scaled to controls: 0 for no effect and ±100 for the full control effect
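Firefly luciferase activity from engineered P. falciparum reports growth; inhibitors lower the luminescent signal. Cultures contained 2% hematocrit erythrocytes at 0.1% final parasitemia.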
AmpC detergent: blocks E. coli AmpC beta-lactamase in detergent assay; P00811; 370,000 tested, 0.041% active; Potency, µM (top dose mostly 114 µM), without a hit: at the top dose activity change, negative = inhibition, usual class: inhibitors; AID 485294; AmpC hydrolysis of nitrocefin, absorbance 480 nm, 0.01% Triton;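 also: 0% = no-compound wells and -100% = no-enzyme wells; nearly all actives have a fitted effect of over 25% in size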
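20 mM phosphate pH 7.0 + 0.01% (detergent screen) or 0.0001% Triton X-100; 5.3 nM AmpC reagent; cpd preinc 15 min RT; nitrocefin (800 uM stock) to start; A480 q20 s × 4 min; Activity was normalised to no-enzyme and no-compound control wells.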
An asterisk follows results filed as active; ? = inconclusive; / = no result shown. Unless noted, calls follow the shape of the dose curve; as a rule, active = well fitted curve in the direction sought with a large enough effect; inconclusive = small, poorly fitted or top-dose-only effect, or another doubt; inactive = no such curve, though single readings can be large; an effect the other way counts as inactive or inconclusive. Potency is read from the fitted curve at half-maximal effect.

SMILES	Pf growth 96h	AmpC no deterg	Sm TGR block	SARS PLpro yeast	Pf growth 48h	AmpC detergent
CCC(Sc1ccc2nnc(CCNS(=O)(=O)c3ccc(OC)cc3)n2n1)C(=O)OC (configuration not stated)	7.38µM*	23.8%	-1.9%	-1.6%	5.6%	-3.5%
O=C(/C=C/c1ccc(OC(F)F)cc1)OCC(=O)N1CCC(c2ccccc2)=N1	?	1.0%	-15.4%	8.4%	?	-13.4%
CN[C@H](C)CCC=C(C)C	?	/	/	/	0.151µM*	/
CCn1c(SCC(=O)NC2CCCCC2)nc2c(c1=O)SCC2	?	-10.4%	4.8%	-1.2%	-22.6%	-0.8%
Cc1ccc(C)c(NC(=O)CN(C)C(=O)c2oc3c(Cl)cccc3c2C)c1	2.94µM*	25.9%	0.4%	-0.6%	4.15µM*	?
CC(=O)c1c(C)[nH]c(C(=O)NCCC2=CCCCC2)c1C	?	-13.3%	-22.8%	-4.3%	/	-5.9%
CCCN1CCN(CCCNC(=O)Cn2c(-c3cccs3)cc3ccccc32)CC1	/	/	-14.0%	/	/	4.5%
O=C(CCN1C(=O)/C(=C\c2ccccc2)SC1=S)N1CCOCC1	-14.5%	-2.0%	5.9%	4.1%	11.7µM*	-3.8%
O=C(CC1C(=O)NCCN1Cc1ccccc1C(F)(F)F)NC1CCC1 (configuration not stated)	23.1%	10.1%	39.8µM*	7.7%	?	3.3%
CCCCc1cc(=O)oc2cc(C)cc(OCC(=O)Nc3cccnc3)c12	0.522µM*	-10.8%	-7.3%	-1.6%	0.465µM*	0.3%
Cc1cccc(C(=O)OCC(=O)NC(=O)c2ccccc2)c1O	-3.7%	-3.0%	50.1µM*	4.4%	35.0%	-2.3%
Cc1cc(N/N=C/c2ccccc2O)nc(N2CCOCC2)n1	?	15.8%	6.2%	-1.4%	10.4µM*	2.3%
COc1ccc(CN(C(=O)CSc2nnc(-c3c[nH]c4ccccc34)o2)c2ccc(F)cc2)cc1OC	?	-4.5%	0.4%	9.6%	4.15µM*	-1.5%
COCCCNC(=O)CSC1=Nc2ccccc2C2=NC(Cc3c[nH]c4ccccc34)C(=O)N12 (configuration not stated)	5.22µM*	-9.0%	14.8%	10.9%	4.5%	-7.9%
O=S1(=O)CCC(NC2CCCC2)C1 (configuration not stated)	32.7%	-19.2%	-13.1%	2.9%	30.0%	-8.7%
CC(=O)Nc1ccc(OC(=O)N(C)c2ccc(C)cc2)cc1	9.28µM*	1.1%	1.2%	-10.0%	?	-15.0%
COc1cc(CN2CCN(CC3CC3)CC2CCO)cc(OC)c1 (configuration not stated)	?	-11.0%	0.9%	0.7%	-1.3%	0.6%
O=C(Nc1ccc(-c2nc3ncccc3o2)cc1)c1ccc([N+](=O)[O-])o1	-1.7%	-15.6%	-13.1%	-9.4%	9.28µM*	3.7%
CN(C)c1cccc2c(C=C(C#N)C#N)ccc(N(C)C)c12	0.5%	-7.0%	25.1µM*	-13.0%	-14.8%	-12.7%
O=C(CCNC(=O)c1ccco1)Nc1ccccc1N1CCOCC1	-27.1%	-20.6%	6.4%	-3.8%	16.2%	0.8%
Cc1ccc(OCc2cc(=O)n3cc(C)sc3n2)c(NC(=O)c2ccco2)c1	/	/	6.5%	/	/	14.5%
Cc1cccc(OCC(=O)Nc2ccc(S(=O)(=O)N3CCCC3)cc2)c1	36.2%	-19.0%	-0.3%	-7.3%	?	?
CCN1CCN(Cc2ccc(NC(=O)c3ccc(C)c(NC(=O)c4cccc5[nH]ccc45)c3)cc2C(F)(F)F)CC1	10.4µM*	13.9%	0.9%	0.3%	11.7µM*	4.4%

Assay outcomes as filed in PubChem.
